Hits are enriched below; roughly 21% of the tested compounds scored in any of these assays.
DRD3 agonist = qHTS of D3 Dopamine Receptor Agonist: qHTS; D(3) dopamine receptor (Homo sapiens), P35462; D3R DiscoveRx beta-arrestin cells, luminescence, 90 min; max activation, %; actives 0.58% (n = 410,000); in the data active means max activation above about 30%; further: 0% is about no effect
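Agonist-mode cell screen: cells plated at 1500/well and incubated overnight at 37 °C, then exposed to library compounds for 90 min at 37 °C. Detection reagent was added for 30–60 min at room temperature, and luminescence was read.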
DT40 TDP1 CPT = qHTS for Inhibitors of human tyrosyl-DNA phosphodiesterase 1 (TDP1): qHTS in cells in presence of CPT; chicken DT40 Tdp1-/-;hTDP1 cells + 20 nM CPT, ATP luminescence, 48 h; Potency, µM (top dose mostly 46.2 µM), inactives show top-dose activity change, negative = growth inhibition, actives largely listed as inhibitors; actives 12% (n = 420,000); further: potency means the concentration at half of the fitted maximal effect; on the % scale 0 is the no-effect control and ±100 the full control effect; nearly all actives have a fitted effect of over 55% in size
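Cell growth measured by CellTiter-Glo luminescence after a minimum 48 h, 37 C compound exposure with 20 nM CPT in Tdp1-knockout DT40 cells stably expressing hTDP1, seeded 400/well; qHTS titration format.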
ClpP mod = qHTS Assay for Activators of ClpP. purified B. subtilis ClpP, FRET peptide cleavage, 20 min. Potency, µM (highest dose often 57.5 µM), for inactives: at the top dose activity change, negative = active. actives 1.9% (n = 340,000); active means well fitted falling curve with a large enough effect; inconclusive means small, poorly fitted or top-dose-only effect; inactive means no such curve, though single readings can be large or run the other way; further: potency means the concentration at half of the fitted maximal effect; the source files actives as falling curves though it sought activators and does not explain the sign; nearly all actives have a fitted effect of over 65% in size
Target sequence (P80244 whole entry, looked up): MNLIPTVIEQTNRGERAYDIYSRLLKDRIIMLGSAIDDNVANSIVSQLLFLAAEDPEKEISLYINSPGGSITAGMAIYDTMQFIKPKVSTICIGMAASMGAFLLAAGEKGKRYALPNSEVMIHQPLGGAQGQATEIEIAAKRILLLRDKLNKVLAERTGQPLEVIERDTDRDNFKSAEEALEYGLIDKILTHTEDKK
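FRET quenching reversal measured ClpP activation: 10 microg/mL B. subtilis ClpP at pH 8 with the FRET-FV decapeptide, read at 430 nm after 320 nm excitation. The 20-min minus 0-min signal was scaled between DMSO/no-enzyme wells and ADEP (5.8 microM final).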
D3 antag = qHTS of D3 Dopamine Receptor Antagonist: qHTS; D3R cells, DiscoveRx beta-arrestin luminescence, antagonist mode; active compounds read low; max response, negative = inhibition, %; actives 2.5% (n = 360,000); in the data active means max response below about -50%; inconclusive means no clear call, values can overlap the other calls; further: on the % scale 0 is the no-effect control and ±100 the full control effect
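Cells plated overnight at 1500 cells/well, then exposed to library compounds with dopamine controls for 90 minutes at 37 degrees C. DiscoveRx reagent added for 30–60 minutes at room temperature; luminescence read, quantitative HTS format.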
TDP1 cell noCPT = qHTS for Inhibitors of human tyrosyl-DNA phosphodiesterase 1 (TDP1): qHTS in cells in absence of CPT; DT40 Tdp1-/- hTDP1 cells, no CPT, ATP luminescence, 48 h; Potency, µM (series often up to 46.2 µM), without a hit: at the highest dose activity change, negative = growth inhibition, hits mostly inhibitors; actives 15% (n = 420,000); further: potency means the concentration at half of the fitted maximal effect; on the % scale 0 is the no-effect control and ±100 the full control effect; nearly all actives have a fitted effect of over 55% in size
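Seeded 400 DT40-hTDP1 cells/well (vehicle DMSO, no 20 nM CPT); pinned compounds; ≥48 hr at 37 °C; CellTiter-Glo luminescence as viability measure.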
IL1B secr inh = qHTS for Inhibitors of Inflammasome Signaling: IL-1-beta AlphaLISA Primary Screen. THP-1 LPS/ATP IL-1B secretion, AlphaLISA, 16 h; active compounds read low. activity change, % at 57.5 µM. actives 4.7% (n = 360,000). AID 743279, 2014; in the data active means activity change below about -50%; inconclusive means mostly about -30% to -49%; further: on the % scale 0 is the no-effect control and ±100 the full control effect
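THP-1 cells pretreated 1 hr with compounds (up to 57.5 uM final), then stimulated with LPS (250 ng/mL final) plus ATP (1.25 mM final); secreted IL-1B measured by AlphaLISA after 16 hr, decreased signal indicating inhibition.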
Numbers without * were called inactive; ? = inconclusive; nt = no result given; [ ] = dose if it differs, or a comment. Unless noted, the call rests on the fitted dose curve; in most records, active means well fitted inhibition curve with a large enough effect; inconclusive means small, poorly fitted or top-dose-only effect; inactive means flat fitted curve, though single readings scatter.

SMILES | DRD3 agonist | DT40 TDP1 CPT | ClpP mod | D3 antag | TDP1 cell noCPT | IL1B secr inh
O=C(OCC(=O)N1CCN(C(=O)COC(=O)c2ccc(O)cc2O)CC1)c1ccc(O)cc1O | -7.3 | -28.3% | -1.3% | 15.8 | ? | 3.1
COc1ccc(C)cc1N(C(=O)COc1ccccc1)c1nc2ccccc2s1 | -11.1 | ? | 10µM* | 39.2 | ? | -4.0
COc1cc(NC(=O)COc2ccc(Cl)cc2)ccc1-c1cc2ccccc2oc1=O | 7.8 | 4.11µM* | -22.2% | 10.1 | 4.61µM* | 3.3
Cc1cnc(CNc2nc(-c3ccccc3Cl)nc3ccccc23)cn1 | nt | -15.1% | nt | nt | -13.9% | nt
Cn1nnnc1Sc1ncnc2scc(-c3ccc(F)cc3)c12 | 5.1 | 16.4µM* | -5.1% | -56.6* | 6.51µM* | -67.6*
O=C(NCc1ccc(F)cc1)C1CCCN1S(=O)(=O)c1ccc(F)cc1 (centres undefined) | 4.8 | -4.1% | -1.5% | 6.5 | -15.4% | 10.1
COc1cccc(C(=O)NNC(=O)c2ccccc2)c1 | 0.6 | -9.1% | 2.8% | 8.3 | 7.4% | 14.0
COc1cc2oc3ccc(C#Cc4ccc(N)cc4)cc3c(=O)c2cc1OC | 25.4 | ? | -6.8% | 53.0 | ? | -22.6
Cc1ccccc1Nc1nnc(SCC2CCCCO2)s1 (centres undefined) | -5.4 | ? | nt | -9.2 | 18.4µM* | ?
O=C1OC(CO)CN1Cc1ccccc1 (centres undefined) | -2.5 | 4.6% | -2.7% | -6.3 | -16.3% | -10.2
Cc1nc2ncnn2c(C)c1CCC(=O)NCc1ccc(Cl)cc1 | -10.0 | 2.9% | -3.6% | nt | -0.4% | nt
CCCCNC(=O)c1ccc2nc(-c3cccs3)c(-c3cccs3)nc2c1 | nt | ? | 10.2% | nt | 20µM* | nt
O=C(NC1(C(F)(F)F)NC(=O)N(CCc2ccccc2)C1=O)c1ccc(Cl)cc1 (centres undefined) | -12.9 | 20.6µM* | -2.4% | nt | ? | nt
COc1ccc(OC)c(NC(=O)C23CC4CC(C2)CC(n2cnc(Br)n2)(C4)C3)c1 | -37.4 | 11.2µM* | -1.7% | -8.4 | 10µM* | 2.6
CCOC(=O)C1=CCN(S(=O)(=O)c2ccc(Br)cc2)C1c1ccc(C)cc1 (centres undefined) | -1.8 | ? | -2.1% | 4.1 | 25.9µM* | 6.8
COc1ccc(NS(=O)(=O)c2cc(S(C)(=O)=O)ccc2C)cc1 | -1.7 | -0.4% | -1.0% | 9.4 | -19.0% | -8.7
CCc1noc(C)c1C(=O)NNC(=O)c1ccccc1F | -3.1 | -11.3% | nt | -10.4 | ? | -8.5
CN(C1CCCCC1)S(=O)(=O)c1ccc2[nH]c(=O)oc2c1 | -7.2 | 1.2% | nt | 10.9 | -34.2% | -3.7
CCOC(=O)C1=C(CSc2nc3c(cc2C#N)CCC3)OC(N)=C(C#N)C1c1ccccc1 (centres undefined) | -9.9 | 29.1µM* | -2.8% | -18.5 | ? | 18.5
O=C(CN(CCc1c[nH]c2ccccc12)S(=O)(=O)c1ccccc1)N1CCCCCC1 | nt | ? | -1.3% | nt | ? | nt
COc1cc2c(cc1OC)C(c1ccc(C)cc1)NC(=O)C2 (centres undefined) | -3.4 | -10.8% | -2.1% | -24.3 | 1.1% | -61.4*
S=C(Nc1ccccc1)c1ccccn1 | 1.5 | 0.651µM* | 1.5% | -5.3 | 0.92µM* | -0.5
Cc1cc(C(=O)Nc2ccccc2-c2nc(CNC(=O)c3cscn3)c(C)o2)c(C)o1 | nt | -0.2%[9.04 µM] | nt | nt | -18.9% | nt

From PubChem
